Screening results deposited in PubChem BioAssay by National Center for Advancing Translational Sciences (NCATS).
DT40 TDP1 no CPT = qHTS for Inhibitors of human tyrosyl-DNA phosphodiesterase 1 (TDP1): qHTS in cells in absence of CPT; DT40 Tdp1-/- hTDP1 cells, no CPT, ATP luminescence, 48 h; Potency, µM (top dose mostly 46.2 µM), without a hit: top-dose activity change, negative = growth inhibition, hits mostly inhibitors; hit rate 15% among 420,000; also: potency is read from the fitted curve at half-maximal effect; nearly all actives have a fitted effect of over 55% in size
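Readout: luminescence from CellTiter-Glo after 30 min in the dark at RT. Cells: DT40 Tdp1-/- with stable hTDP1, 400/well. Exposure: compounds alone, ≥48 hr, 37 °C.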
HT1080-NT tox = kills 2HG-producing HT-1080-NT fibrosarcoma cells. AID 686970. Potency, µM (highest dose often 46.1 µM), inactives show at the highest dose activity, negative = less viability, usual class: cytotoxic. hit rate 1.6% among 360,000. HT-1080-NT fibrosarcoma viability, CellTiter-Glo ATP luminescence, 48 h;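 also: NT is the 2HG producing partner of a matched IDH1 knockdown line; potency is read from the fitted curve at half-maximal effect; 0% = DMSO-treated cells and -100% = media-only wells without cells; nearly all actives have a fitted effect of over 55% in size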
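750 cells/well, RPMI + 5% FBS; 2 h settle, compound pin-transfer, 48 h at 37 degrees C. CellTiter-Glo 10 min RT, luminescence. Normalized to DMSO and media-only wells.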
DT40 TDP1 CPT = DT40-hTDP1 cell growth loss with CPT; chicken DT40 Tdp1-/-;hTDP1 cells + 20 nM CPT, ATP luminescence, 48 h; Potency, µM (doses to about 46.2 µM), for the others: top-dose activity change, negative = growth inhibition, actives largely listed as inhibitors; hit rate 12% among 420,000; AID 686979; also: potency is read from the fitted curve at half-maximal effect; nearly all actives have a fitted effect of over 55% in size
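Chicken DT40 Tdp1-/- cells stably complemented with human TDP1 were seeded at 400 cells/well in medium containing 20 nM camptothecin, exposed to pin-transferred compounds, and grown at 37 °C for at least 48 hr. Viability was read as ATP luminescence.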
IL1B secr inh = inhibitors of inflammasome signaling (IL-1 beta secretion); THP-1 LPS/ATP IL-1B secretion, AlphaLISA, 16 h; hits give low values; activity change, % at 57.5 µM; hit rate 4.7% among 360,000; in the data active = activity change below about -50%; inconclusive = mostly about -30% to -49%
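Secreted IL-1B measured by AlphaLISA bead assay after 16 h compound exposure of THP-1 cells; compounds (final up to 57.5 uM) added 1 h before LPS (250 ng/mL) and ATP (1.25 mM) stimulation; lower signal means less secretion.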
ELG1 DNA repair = ELG1-dependent DNA repair inhibition | HEK293T ELG1-luciferase reporter, luminescence, 16 h; DNA damage induced by 5-fluorouridine | Potency, µM (top dose mostly 46.1 µM), inactives show top-dose activity change, negative = inhibition, usual class: inhibitors | hit rate 2.3% among 330,000 | AID 504467; also: potency is read from the fitted curve at half-maximal effect; nearly all actives have a fitted effect of over 55% in size
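Cells (2,000 per well) received 5-fluorouridine plus test compound or DMSO and were incubated 16 hr at 37 °C, 5% CO2. Luciferase activity was read by luminescence 30 min after ONE-Glo addition; signal suppression marked inhibition of damage-induced ELG1 function.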
HT1080 IDH1KD tx = kills HT-1080 cells with IDH1 knockdown | AID 686971 | hit rate 2% among 360,000 | Potency, µM (series often up to 46.1 µM), without a hit: at the highest dose activity, negative = toxicity, usual class: cytotoxic | HT-1080 IDH1 knockdown viability, ATP luminescence, 48 h;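 also: potency is read from the fitted curve at half-maximal effect; 0% = DMSO wells and -100% = cell-free medium wells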
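In this qHTS, HT-1080 cells depleted of IDH1 are exposed for 48 h at 37 °C to compound titrations. Toxicity is scored from CellTiter-Glo luminescence, with DMSO as full viability and medium alone as none.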
* marks the source's active call; other numbers are inactive results. Only some compounds are listed: those with a hit (about 19% of all), similar ones and a draw of the others. Unless noted, calls follow the shape of the dose curve; as a rule, active = well fitted curve in the direction sought with a large enough effect; inconclusive = small, poorly fitted or top-dose-only effect, or another doubt; inactive = no such curve, though single readings can be large; an effect the other way counts as inactive or inconclusive. Unless noted, % is scaled to controls: 0 for no effect and ±100 for the full control effect.

Cn1ncc2c(N)nc(NCCO)nc21 was read as DT40 TDP1 no CPT -3.6%, HT1080-NT tox 10.1%, DT40 TDP1 CPT 1.0%, IL1B secr inh -9.3 and HT1080 IDH1KD tx 14.8%.
Screening O=C1CCC(=O)N1CO returned DT40 TDP1 no CPT -10.5% and DT40 TDP1 CPT -21.4%.
Screening CSCCC(NS(=O)(=O)c1ccc(Cl)cc1)C(=O)OCc1c(Cl)cccc1Cl (stereo not given) returned DT40 TDP1 no CPT 20.6µM*, HT1080-NT tox -4.6%, DT40 TDP1 CPT inconclusive, IL1B secr inh 36.1, ELG1 DNA repair -22.9% and HT1080 IDH1KD tx -8.8%.
Screening COc1ccc(-c2csc3ncnc(N4CCN(S(=O)(=O)c5ccc(Cl)s5)CC4)c23)cc1 returned DT40 TDP1 no CPT 29.1µM*, HT1080-NT tox -14.5%, DT40 TDP1 CPT inconclusive, IL1B secr inh 52.1, ELG1 DNA repair 8.2µM* and HT1080 IDH1KD tx -18.0%.
`COc1ccc(-c2noc(N3CCC(C(=O)N4CCN(c5ccccn5)CC4)CC3)n2)cc1` gave DT40 TDP1 no CPT 10.3µM*, HT1080-NT tox -14.8%, DT40 TDP1 CPT 23.1µM*, IL1B secr inh inconclusive, ELG1 DNA repair inconclusive and HT1080 IDH1KD tx -14.4%.
For O=C(CCNC(=O)c1ccc(Br)cc1)Nc1nc2ccccc2[nH]1 the results were DT40 TDP1 no CPT -15.2%, HT1080-NT tox 14.5%, DT40 TDP1 CPT -9.3%, IL1B secr inh -14.2, ELG1 DNA repair inconclusive and HT1080 IDH1KD tx 15.8%.
CCOC(=O)c1sc(NC(=O)c2cccnc2)c(C#N)c1C was read as DT40 TDP1 no CPT -1.1%, HT1080-NT tox -1.4%, DT40 TDP1 CPT 8.7%, IL1B secr inh -10.7, ELG1 DNA repair 18.4µM* and HT1080 IDH1KD tx -3.9%.
For O=C(NC(=S)Nc1nc2ccc(F)cc2s1)c1ccco1 the results were DT40 TDP1 no CPT 2.91µM*, HT1080-NT tox 7.7%, DT40 TDP1 CPT 4.11µM*, IL1B secr inh 40.6, ELG1 DNA repair inconclusive and HT1080 IDH1KD tx 1.4%.
Screening Cc1c(C)n(CC(O)CN2CCCCC2)c2ccccc12 (stereo not given) returned DT40 TDP1 no CPT -21.4%, HT1080-NT tox -24.4%, DT40 TDP1 CPT -9.0%, IL1B secr inh inconclusive, ELG1 DNA repair 2.8% and HT1080 IDH1KD tx -11.4%.
For COc1ccc(-c2[nH]ncc2CN2CCN(C(=O)c3ccco3)CC2)cc1F the results were DT40 TDP1 no CPT inconclusive, HT1080-NT tox -10.6%, DT40 TDP1 CPT 15.0%, IL1B secr inh -14.2, ELG1 DNA repair 9.6% and HT1080 IDH1KD tx 4.0%.
For COC(=O)c1cc2sc(C)cc2n1Cc1cccc(OC)c1 the results were DT40 TDP1 no CPT 23.1µM* and DT40 TDP1 CPT inconclusive.
`O=C(c1cc[n+]([O-])cc1)N1CCCC(N2CCN(c3cccc(C(F)(F)F)c3)CC2)C1` (stereo not given) gave DT40 TDP1 no CPT inconclusive, HT1080-NT tox -12.2%, DT40 TDP1 CPT 10.3µM*, IL1B secr inh 0.0, ELG1 DNA repair -18.5% and HT1080 IDH1KD tx -8.3%.
For CC1(C(=O)NCc2cccc(Cl)c2)Cc2c(-c3ccc4c(c3)OCO4)ccnc2O1 (stereo not given) the results were DT40 TDP1 no CPT 16.4µM*, HT1080-NT tox inconclusive, DT40 TDP1 CPT 25.9µM*, IL1B secr inh 36.1 and HT1080 IDH1KD tx inconclusive.
Cc1cc(Cl)ccc1OCC(=O)Nc1cccc(S(=O)(=O)NC2=NCCCCC2)c1 was read as DT40 TDP1 no CPT 18.4µM*, HT1080-NT tox -4.1%, DT40 TDP1 CPT 11.6µM*, IL1B secr inh -71.5*, ELG1 DNA repair 7.5% and HT1080 IDH1KD tx -12.4%.
Screening Cc1cc(OCCCCOc2ccc(S(N)(=O)=O)c(C)c2)ccc1S(N)(=O)=O returned DT40 TDP1 no CPT inconclusive, HT1080-NT tox -1.7%, DT40 TDP1 CPT 18.4µM*, IL1B secr inh -12.1, ELG1 DNA repair -24.2% and HT1080 IDH1KD tx -4.7%.
`N#C/C(=C\c1ccc(Cl)cc1Cl)c1nc(-c2cccc(Cl)c2)cs1` gave DT40 TDP1 no CPT 14.5% and DT40 TDP1 CPT -7.8%.
`O=[N+]([O-])c1cc(-c2nc(-c3ccccc3)no2)ccc1N1CCCC1` gave DT40 TDP1 no CPT -11.7% and DT40 TDP1 CPT -6.8%.
O=C(NC(=S)N(Cc1ccccc1)Cc1ccccc1)C1CCCCC1 was read as DT40 TDP1 no CPT 23.1µM*, HT1080-NT tox -6.1%, DT40 TDP1 CPT inconclusive, IL1B secr inh -6.6, ELG1 DNA repair 15.8% and HT1080 IDH1KD tx 0.9%.
`O=C1[C@@H](Oc2ccccc2)[C@@H](c2ccccc2)N1c1ccccc1` gave DT40 TDP1 no CPT -27.2%, HT1080-NT tox 2.7%, DT40 TDP1 CPT -18.6%, IL1B secr inh 3.7, ELG1 DNA repair 18.8% and HT1080 IDH1KD tx 6.4%.
`OCC1OC(n2cnc3ncccc32)C(O)C1O` (stereo not given) gave DT40 TDP1 no CPT 6.51µM*, HT1080-NT tox 20.6µM*, DT40 TDP1 CPT 7.31µM*, IL1B secr inh 16.1 and HT1080 IDH1KD tx inconclusive.
Screening COc1ccc(CN2CC(C(=O)NCCCN3CCCC(C)C3)CC2=O)cc1 (stereo not given) returned DT40 TDP1 no CPT 18.2%, HT1080-NT tox 5.2%, DT40 TDP1 CPT 9.6%, IL1B secr inh 6.8, ELG1 DNA repair 5.2% and HT1080 IDH1KD tx 10.8%.
Screening CC(C)OCCCNC(=O)c1cccc2c1C(=O)c1ccc(Cl)cc1S2(=O)=O returned DT40 TDP1 no CPT -28.0%, HT1080-NT tox 24.2%, DT40 TDP1 CPT -27.1%, IL1B secr inh -77.1*, ELG1 DNA repair -1.9% and HT1080 IDH1KD tx 8.7%.
`COC(=O)c1ccccc1NC(=O)C1(c2cccs2)CCOCC1` gave DT40 TDP1 no CPT 20.6µM* and DT40 TDP1 CPT inconclusive.
Screening COc1ccc(Cn2cc3c(-c4ccc(F)cc4)nnc-3c3cc(OC)c(OC)cc32)cc1 returned DT40 TDP1 no CPT 4.11µM*, HT1080-NT tox inconclusive, DT40 TDP1 CPT 4.11µM*, IL1B secr inh 0.0, ELG1 DNA repair inconclusive and HT1080 IDH1KD tx inconclusive.
